# Compound activity: PubChem BioAssay, National Center for Advancing Translational Sciences (NCATS)
# CHX counter = affects cycloheximide protein synthesis inhibition readout, counter-screen; cell reporter, cycloheximide protein synthesis inhibition counterscreen; max response, %; 12% of 300,000 active; AID 2314; in the data active = max response mostly above about 13%, no sharp cut-off; inactive = mostly below about 14%; note: read at 38.3 µM for the half of the compounds with a filed dose; 0% is about no effect
# AmpC inh no detg = blocks E. coli AmpC beta-lactamase in detergent-free assay | AID 485341 | Potency, µM (series often up to 57.1 µM), for the others: top-dose activity change, negative = inhibition, usual class: inhibitors | AmpC nitrocefin hydrolysis, absorbance 480 nm, 0.0001% Triton | P00811 | 0.52% of 330,000 active;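 note: potency is the fitted concentration of half-maximal effect; plate controls were no compound for no effect and no enzyme for full effect; nearly all actives have a fitted effect of over 20% in size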
# Target sequence (P00811 whole entry, looked up): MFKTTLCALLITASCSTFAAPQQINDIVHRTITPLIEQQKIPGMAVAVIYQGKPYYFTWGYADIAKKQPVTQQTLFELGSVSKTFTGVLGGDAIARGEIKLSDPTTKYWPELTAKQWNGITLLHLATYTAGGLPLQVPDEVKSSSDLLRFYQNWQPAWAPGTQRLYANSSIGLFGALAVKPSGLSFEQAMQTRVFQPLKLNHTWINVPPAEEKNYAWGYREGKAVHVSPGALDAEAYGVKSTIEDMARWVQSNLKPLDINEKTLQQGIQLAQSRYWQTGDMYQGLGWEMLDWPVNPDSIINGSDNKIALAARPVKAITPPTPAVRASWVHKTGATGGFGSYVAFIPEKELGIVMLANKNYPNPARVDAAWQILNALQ
#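 20 mM phosphate pH 7.0 + 0.01% (detergent screen) or 0.0001% Triton X-100; 5.3 nM AmpC reagent; cpd preinc 15 min RT; nitrocefin (800 uM stock) to start; A480 q20 s × 4 min; Activity was normalised to no-enzyme and no-compound control wells.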
# Shiga inhibitor = blocks Shiga toxin action in Vero cells; Vero cells, Shiga toxin protein synthesis inhibition reporter; inhibition, % at 38.7 µM; 9.2% of 290,000 active; AID 2315; in the data active = inhibition mostly above about 28%, no sharp cut-off; inactive = mostly below about 43%; note: 0% is about no effect
# AmpC inh detg = inhibitors of E. coli AmpC beta-lactamase with detergent. P00811. AmpC hydrolysis of nitrocefin, absorbance 480 nm, 0.01% Triton. Potency, µM (titrated, usually from 114 µM), inactives show at the highest dose activity change, negative = inhibition, most hits filed as inhibitors. 0.041% of 370,000 active. AID 485294;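 note: potency is the fitted concentration of half-maximal effect; 0% = no-compound wells and -100% = no-enzyme wells; nearly all actives have a fitted effect of over 25% in size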
#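 AmpC (5.3 nM in the dispensed reagent) in 20 mM phosphate pH 7.0 with 0.01% (detergent screen) or 0.0001% Triton X-100 was preincubated with compounds for 15 min at room temperature. Nitrocefin was then added from an 800 uM solution, and hydrolysis was followed at 480 nm.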
# NS1 inh = inhibitors of influenza NS1 protein function; Potency, µM (highest dose often 46.1 µM), inactives show at the highest dose activity, positive = more growth; 0.4% of 270,000 active; AID 2326; calls by dose curve; note: potency is the fitted concentration of half-maximal effect; actives are rising curves; nearly all actives have a fitted effect of over 50% in size
#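 OD600 was taken as the measure of yeast growth restored by compound in an NS1-expressing S. cerevisiae strain. Cells had been washed out of glucose medium and diluted 1:100 into galactose -URA medium, pH 6.0.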
# * = called active by the depositor; ? = inconclusive; nt = no result shown; + = active, no number. The full list was thinned out, with hits kept by preference. Unless noted, calls come from the whole dose curve; as a rule, active = well fitted curve in the direction sought with a large enough effect; inconclusive = small, poorly fitted or top-dose-only effect, or another doubt; inactive = no such curve, though single readings can be large; an effect the other way counts as inactive or inconclusive.
SMILES,CHX counter,AmpC inh no detg,Shiga inhibitor,AmpC inh detg,NS1 inh
Cc1cc(C)nc(NC(=O)/C=C/c2cccs2)c1,19.5,-31.6%,108.4,-0.5%,-47.4%
CCc1ccccc1NC(=O)CCc1c(C)nn(-c2ccc(N3CCOCC3)nn2)c1C,4.9,33.2%,7.3,-3.7%,-7.0%
O=C(Nc1ccc2[nH]ncc2c1)c1ccc(F)cc1,19.2*,-17.5%,55.4*,?,-6.7%
CCCN(C1CCS(=O)(=O)C1)S(=O)(=O)c1ccc(F)cc1 (stereo unspecified),nt,-8.9%,nt,-17.5%,nt
CC(C)(C)c1ccc(S(=O)(=O)CCc2ccccn2)cc1,26.8*,3.1%,54.3*,-5.4%,-7.3%
CCOC(=O)N1CCc2c(sc3c2c(=O)n(CCc2ccccc2)c(=O)n3Cc2cc(C)ccc2C)C1,nt,nt,nt,-5.2%,nt
CC(=O)Nc1nc2ccccc2[nH]1,-2.8,-18.7%,5.3,3.8%,nt
O=C(c1ccccc1)C1CCN(C(=O)Nc2ccccc2)CC1,16.0*,-17.6%,5.9,-1.6%,-4.3%
CC(/C=C/c1ccccc1)=N\NC(N)=S,26.8*,-14.7%,52.5*,-2.4%,-48.1%
CC1CC=CC2C1C(=O)N(Cc1ccccc1)C2c1ccc2ccccc2c1C=Cc1ccccc1 (stereo unspecified),6.3,nt,8.5,nt,nt
CCc1ccc2oc(C(=O)NCC(c3ccc(Cl)cc3)N3CCOCC3)c(C)c2c1 (stereo unspecified),nt,nt,nt,15.4%,nt
COc1ccc(-c2nc3ccccc3s2)cc1O,6.8,-1.0%,14.7,-0.1%,-83.5%
O=C1C[C@H]2[C@H](CO)[C@@H](OC(=O)c3ccc(-c4ccccc4)cc3)C[C@H]2O1,50.3*,79.0%,108.8*,2.0%,-1.7%
COc1ccccc1C(=O)Oc1ccc(C(C)C)cc1,34.6*,-4.0%,83.8*,?,-7.5%
O=C(CCc1nc2sc3c(c2c(=O)[nH]1)CCCC3)NCCc1ccccc1,nt,-9.3%,nt,3.1%,nt
Cc1cc2cc(C#N)c(SCC(=O)Nc3nonc3C)nc2cc1C,14.1,-21.4%,16.3,4.9%,0.0%
CC(C)(C)C(=O)Nc1nnc(CCc2ccccc2)s1,49.6*,-3.1%,81.5*,1.9%,-9.7%
CN(C)CCCN(C(=O)c1ccc(S(=O)(=O)N(C)C)cc1)c1nc2cc3c(cc2s1)OCO3,8.2,115.3%,13.9,0.9%,-1.4%
Oc1ccc(Br)cc1CNc1nccs1,-2.4,-25.4%,16.4,?,-5.6%
Cc1nn(CC(=O)c2ccccc2Cl)c(C)c1[N+](=O)[O-],47.9*,-39.0%,93.1*,-3.5%,nt
Cc1ccc(Nc2nc(C(=O)N3CCC(C(=O)NC(C)C)CC3)cs2)cc1,17.5*,29.4%,17.1,?,0.8%
O=C(N/N=C/c1ccc2c(c1)OCO2)c1ccc(NS(=O)(=O)c2cccs2)cc1,24.2*,-51.8%,80.9*,-7.1%,nt
COc1ccc(NC(=O)c2c(N)c(C(=O)c3ccc(C)cc3)n3ccccc23)cc1OC,nt,nt,nt,19.8%,nt
Oc1ccc(Br)cc1C1C=C(c2ccc3c(c2)OCO3)NC(c2c(F)cccc2Cl)N1 (stereo unspecified),45.8*,nt,81.8*,nt,nt
O=C(COc1ccccc1F)Nc1ccc2c(c1)CCC2,nt,-24.3%,nt,nt,nt
SMILES,CHX counter,AmpC inh no detg,Shiga inhibitor,AmpC inh detg,NS1 inh
C/C(Cn1nnc([N+](=O)[O-])n1)=N\NC(=O)c1ccccc1,24.2*,-34.0%,54.1*,-12.6%,-1.1%
O=C(COc1ccccc1)NCC(=O)NC1=NCCS1,-2.7,-21.0%,-10.8,-14.0%,-4.0%
COc1cc(/C=N/Nc2ncc(C(F)(F)F)cc2Cl)cc(OC)c1O,13.3,11.4%,-8.6,-2.7%,7.5%
Cc1ccc(Cl)cc1NC(=O)NCc1ccccn1,9.3,-21.7%,10.5,?,5.5%
Cc1cccc(NC(=S)NC(=O)/C=C/c2ccco2)n1,47.7*,-39.5%,121.2*,-5.1%,-71.5%
Cc1cc(/C=c2/sc3nc4ccccc4n3c2=O)c(C)n1-c1ccccn1,67.2*,-18.9%,27.1,-12.0%,12.0%
O=C1C(C=Nc2ccccc2)=C(O)c2ccccc21,29.3*,-22.6%,173.3*,-6.5%,-49.9%
CC(=O)n1cc(/C=N/NC(=O)c2ccccc2Cl)c2ccccc21,1.3,-21.4%,8.4,-11.7%,2.8%
COc1ccccc1C1CCN(Cc2cccc([N+](=O)[O-])c2)CC1,-0.9,-5.2%,3.2,1.8%,-3.0%
COc1ccc(C2N(c3ccccc3)CCN2c2ccccc2)cc1O,26.0*,-30.5%,59.0*,8.2%,-5.7%
CCOc1cccc(OCCCOc2ccccc2)c1,15.0*,-24.4%,13.2,?,5.2%
O=C(Oc1ccccc1C(=O)Nc1ccccc1)c1ccccc1Br,32.1*,-36.1%,33.1*,1.1%,-52.4%
Cc1ccc(N/C(=C\C(=O)c2ccccc2)C(=O)O)cc1,46.5*,-45.2%,100.1*,-0.8%,3.2%
CSCCC(NC(=O)c1ccco1)C(=O)N1CCN(c2ccccc2O)CC1 (stereo unspecified),nt,-3.3%,nt,-6.6%,nt
Cc1cccc(NC(=O)CN2C(=O)NC3(CCCC3)C2=O)n1,nt,-15.4%,nt,-16.2%,nt
ClC(Cl)c1nnc(-c2ccccc2)c(-c2c[nH]c3ccccc23)n1,12.5,-49.6%,+,-13.2%,-17.5%
COc1ccc(-c2cc(C(=O)Nc3ccc(C)c(N)c3)c3ccccc3n2)cc1,18.8*,22.8%,118.1*,-6.9%,-13.1%
CCOC(=O)c1cc2c(=O)n3ccccc3nc2n(Cc2ccco2)c1=NC(=O)c1cccnc1,-2.6,19.1%,-21.8,2.9%,-2.0%
CC(=O)Nc1nc(C)c(-c2csc(Nc3cccc([N+](=O)[O-])c3)n2)s1,0.1,-54.1%,1.7,-3.6%,2.0%
CC(=O)Nc1cccc(NC(=O)c2cccc3cccnc23)c1,19.3*,-21.6%,31.5,4.1%,-13.7%
CCn1cc(/C=C(\NC(=O)c2ccccc2Cl)C(=O)NCCN2CCOCC2)c2ccccc21,0.7,123.8%,-13.5,?,-4.5%
O=C(CSc1ccc(F)cc1)Nc1ccc(C2SCCS2)cc1,34.6*,-43.8%,85.3*,0.9%,2.6%
CC(C)CCOc1ccc(C(=O)NCC(c2ccco2)N(C)C)cc1 (stereo unspecified),13.4,70.4%,28.8,-0.4%,6.8%
Cc1cccc(S(=O)(=O)N/N=c2\sc3ccccc3n2C)c1,3.2,-19.9%,3.6,-1.9%,8.2%
COc1ccc(/C=C2\SC(=N)N(c3ccc(F)cc3)C2=O)cc1OC,1.8,-25.4%,-9.7,?,nt
SMILES,CHX counter,AmpC inh no detg,Shiga inhibitor,AmpC inh detg,NS1 inh
COc1cccc(NC(=O)CN(C)C(=O)C(Sc2ccccc2)c2ccccc2)c1 (stereo unspecified),nt,3.2%,nt,3.4%,nt
COc1ccc(CNC(=O)COc2ccc(S(=O)(=O)N3CCOCC3)cc2C)cc1,-9.5,41.0%,-2.2,-12.9%,-9.1%
Cc1ccn(-c2cc(O)c(-n3ccc(C)n3)cc2O)n1,14.1*,-12.5%,45.7,-8.2%,5.3%
Cc1nn(C)c(C)c1NC(=O)CCl,-4.4,31.0%,-10.1,-3.2%,0.5%
CN1c2ccccc2N(C)C1c1ccc2c(c1)OCO2,-1.2,0.2%,5.8,?,-0.8%
O=C1/C(=C/C=C/c2ccccc2)Oc2c1ccc(O)c2CN1CCN(CCO)CC1,10.4,89.4%,20.3,1.2%,18.7%
Cc1ccc(C(=O)N/N=C2\CCc3ccccc32)c(C)c1,63.2*,3.4%,151.8*,4.0%,3.5%
CCc1nc(CN(C)C(=O)C2CCC(=O)N(CCc3cccc(F)c3)C2)no1 (stereo unspecified),21.9*,3.0%,32.5,-2.9%,10.3%
